Source: PubChem BioAssay
NPR1 antag: human Npr1 receptor antagonism; P16066; Potency, µM (titrated, usually from 46.3 µM), for inactives: at the highest dose activity change, negative = inhibition, usual class: inhibitors; HEK293 hNpr1 GloSensor cGMP, ANP-stimulated luminescence; 1.6% of 76,000 active; AID 1347048; further: on the % scale 0 is the no-effect control and ±100 the full control effect; nearly all actives have a fitted effect of over 60% in size
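Compound pre-incubated 30 min at room temperature on GloSensor-loaded HEK293 cells stably carrying hNpr1 and the pGS-40F cGMP biosensor. Stimulation uses hNppA at 0.1 nM final; luminescence is taken at baseline and 20 min post-agonist.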
3T3 cytotox: cytotoxic compounds in NIH 3T3 cells; AID 1345082; NIH 3T3 viability, CellTiter-Glo ATP luminescence, 48-72 h; Potency, µM (highest dose often 96.7 µM), for the others: top-dose activity change, negative = cytotoxicity, usual class: inhibitors; 4.3% of 94,000 active; active means well fitted curve in the direction sought with a large enough effect; inconclusive means small, poorly fitted or top-dose-only effect, or another doubt; inactive means no such curve, though single readings can be large; an effect the other way counts as inactive or inconclusive; further: on the % scale 0 is the no-effect control and ±100 the full control effect; nearly all actives have a fitted effect of over 55% in size
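Cytotoxicity was measured by CellTiter-Glo ATP luminescence after 48 or 72 h compound exposure at 37 °C. Mouse NIH 3T3 fibroblasts were seeded at 400 cells/well and dosed by 23 nL pin transfer.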
HEK293 tox: cytotoxic compounds in HEK 293 cells | HEK 293 viability, ATP luminescence (CellTiter-Glo), 48-72 h | Potency, µM (doses to about 115 µM), for the others: at the top dose activity change, negative = cytotoxicity, usual class: inhibitors | 6.6% of 94,000 active | AID 1345083; active means well fitted curve in the direction sought with a large enough effect; inconclusive means small, poorly fitted or top-dose-only effect, or another doubt; inactive means no such curve, though single readings can be large; an effect the other way counts as inactive or inconclusive; further: on the % scale 0 is the no-effect control and ±100 the full control effect; nearly all actives have a fitted effect of over 60% in size
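Cytotoxicity was scored by loss of ATP-coupled luminescence (CellTiter-Glo) in HEK 293 cells. Compound treatment ran 48 or 72 hr at 37 degree Celsius, 5% CO2, 95% humidity.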
Luciferase inh: Photinus pyralis luciferase inhibition; P08659; purified P. pyralis luciferase, luminescence, biochemical; 2.5% of 76,000 active; Potency, µM (series often up to 115 µM), hits mostly inhibitors; active means well fitted curve in the direction sought with a large enough effect; inconclusive means small, poorly fitted or top-dose-only effect, or another doubt; inactive means no such curve, though single readings can be large; an effect the other way counts as inactive or inconclusive; further: on the % scale 0 is the no-effect control and ±100 the full control effect; nearly all actives have a fitted effect of over 65% in size
Target sequence (P08659 whole entry, looked up): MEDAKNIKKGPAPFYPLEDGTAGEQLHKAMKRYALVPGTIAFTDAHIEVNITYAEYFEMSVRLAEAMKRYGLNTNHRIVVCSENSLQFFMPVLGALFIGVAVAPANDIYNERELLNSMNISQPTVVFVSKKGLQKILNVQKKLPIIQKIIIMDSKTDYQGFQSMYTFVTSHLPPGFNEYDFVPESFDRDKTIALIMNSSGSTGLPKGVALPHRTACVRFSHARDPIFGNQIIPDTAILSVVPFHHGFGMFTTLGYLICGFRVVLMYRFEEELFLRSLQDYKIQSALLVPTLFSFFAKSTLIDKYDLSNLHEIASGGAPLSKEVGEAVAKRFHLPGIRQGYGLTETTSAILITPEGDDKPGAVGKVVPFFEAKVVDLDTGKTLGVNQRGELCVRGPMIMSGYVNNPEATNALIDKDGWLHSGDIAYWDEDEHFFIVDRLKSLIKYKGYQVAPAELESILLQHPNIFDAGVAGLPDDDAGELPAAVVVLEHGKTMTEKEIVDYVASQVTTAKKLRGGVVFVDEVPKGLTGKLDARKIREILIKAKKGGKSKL
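Purified P. pyralis luciferase (10nM final) in 50mM Tris acetate pH 7.5, 10mM Mg acetate, 0.01% Tween-20, 0.05% BSA with 10uM D-luciferin and 10uM ATP. Compounds titrated qHTS. Luminescence imaged on CCD.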
NPR1 antag cnf: confirmation of human Npr1 natriuretic peptide receptor antagonists | shares compounds with NPR1 antag | HEK293 hNpr1 cGMP GloSensor luminescence, ANP-stimulated | Potency, µM (series often up to 57.6 µM), without a hit: top-dose activity change, negative = inhibition, hits mostly inhibitors | 76% of 1,400 active | AID 1347044; further: nearly all actives have a fitted effect of over 70% in size
NPR2 antag: selectivity test of Npr1 antagonists against human Npr2; shares compounds with NPR1 antag; 67% of 1,400 active; Potency, µM (series often up to 57.6 µM), for inactives: at the top dose activity change, negative = inhibition, most hits filed as inhibitors; HEK293 hNpr2 GloSensor cGMP luminescence, CNP-stimulated; further: nearly all actives have a fitted effect of over 70% in size
FLuc inh counter: inhibits firefly luciferase, false Npr1 antagonist flag; shares compounds with NPR1 antag; purified FLuc enzyme, luminescence, Km substrate; Potency, µM (titrated, usually from 57.6 µM), without a hit: at the highest dose activity change, negative = inhibition, usual class: inhibitors; 0.7% of 1,400 active; AID 1347047; active means well fitted curve in the direction sought with a large enough effect; inconclusive means small, poorly fitted or top-dose-only effect, or another doubt; inactive means no such curve, though single readings can be large; an effect the other way counts as inactive or inconclusive; further: series mostly up to about 58 µM; 0% is about no effect
GloSensor cGMP: counter-screen for Npr1 antagonists: GloSensor control cell line; AID 1347051; HEK293 GloSensor cGMP, SNP-stimulated, luminescence; Potency, µM (titrated, usually from 57.6 µM), without a hit: top-dose activity change, negative = inhibition, hits mostly inhibitors; 69% of 1,400 active; shares compounds with NPR1 antag; further: on the % scale 0 is the no-effect control and ±100 the full control effect; nearly all actives have a fitted effect of over 70% in size
Active calls of the source: *; i = inactive; ? = inconclusive; . = not tested or not shown; [ ] = remark or other dose. Only some compounds are listed: those with a hit (about 11% of all), similar ones and a draw of the others. Unless noted, the call rests on the fitted dose curve. Potency means the concentration at half of the fitted maximal effect.

SMILES	NPR1 antag	3T3 cytotox	HEK293 tox	Luciferase inh	NPR1 antag cnf	NPR2 antag	FLuc inh counter	GloSensor cGMP
O=C(NCCOc1ccccc1)c1nc2c(o1)CCN(Cc1cccc(F)c1)CC2	?	?	?	i	.	.	.	.
COc1cccc(N2CCN(c3nc(C(=O)NCc4cccc(C)c4)cs3)CC2)c1	13µM*	?	?	i	12µM*	11µM*	-3%	12µM*
CNC(=O)c1cc(C)nc2onc(C3CCCN3C(=O)Cc3cccc(Cl)c3)c12 (stereo not drawn)	.	-28%	-22%	.	.	.	.	.
CC(C)c1noc(-c2cn(C3CCN(C(=O)c4cccc(Br)c4)C3)nn2)n1 (stereo not drawn)	11µM*	-29%	?	i	19µM*	22µM*	2%	22µM*
O=C(CC1CCCCC1)N1CCC(c2noc(COc3ccc(F)cc3)n2)CC1	7.1µM*	?	?	i	12µM*	14µM*	-7%	14µM*
Cc1ccccc1-c1cnc2[nH]cc(CC(=O)NC(C)C)c2c1	28µM*	?	?	i	31µM*	31µM*	5%[86.2 µM]	35µM*
Cc1ccc(CC(=O)N2c3ccccc3CC2c2nnc(C3CCOCC3)o2)cc1 (stereo not drawn)	-1%	?	-15%	i	.	.	.	.
Cc1ncnc(N2CCC(CO)(Cc3ccccc3C(F)(F)F)CC2)c1C	11µM*	?	40µM*	i	24µM*	24µM*	2%	19µM*
CS(=O)(=O)N1C[C@H]2CCN(Cc3cccc(F)c3F)C[C@H]21	6%	-10%	-3%	i	.	.	.	.
Cn1ccc2c(C(=O)NCc3cccnc3)nc(Nc3ccccc3)cc21	?	?	63µM*	i	35µM*	35µM*	-24%[86.2 µM]	31µM*
Cc1nc(N2CCC(C(=O)NC3CCCCCC3)CC2)cc(C(F)(F)F)n1	?	-31%	?	i	14µM*	12µM*	-1%	9.7µM*
COc1ccc(C2Cn3nnc(-c4noc(-c5ccncc5)n4)c3CO2)cc1 (stereo not drawn)	8%	0%	12%	i	.	.	.	.
CC1=C[C@@H](CNC(=O)CCCC(=O)O)[C@H](C(C)C)C[C@H]1Cc1nc2ccc(Cl)cc2[nH]1	0%	-30%	-9%	i	.	.	.	.
COc1cccc(C(=O)N2CCc3onc(-c4cccc(F)c4)c3C2)c1OC	10µM*	?	20µM*	i	22µM*	22µM*	0%	19µM*
O=C(c1cccc(C(F)(F)F)c1)N1CCC(c2n[nH]c(=O)n2-c2ccccc2)CC1	-3%	-13%	4%	i	.	.	.	.
Oc1ccc(-c2nc(C3CC3)nc3c2CCN(Cc2cccc4ccccc24)CC3)cc1	-24%	?	18µM*	i	-27%[86.2 µM]	?	2%[86.2 µM]	-32%[86.2 µM]
O=C(NCc1cccnc1)c1cnc2n[nH]c(-c3ccccc3)c2n1	.	.	.	.	25µM*	13µM*	0%[86.2 µM]	10%[86.2 µM]
COc1ccc(-c2noc([C@@H](C)NC(=O)c3nc4ccccc4s3)c2C(=O)O)cc1	-2%	-13%	?	?	.	.	.	.
Cc1cccc(-c2nc3ccc(C(=O)NCc4ccc(Cl)cc4)cc3o2)n1	.	-17%[138 µM]	-5%[172 µM]	.	.	.	.	.
COc1ccc(C2Cn3nnc(C(=O)N4CCN(C(=O)c5cc(C)ccc5C)CC4)c3CO2)cc1 (stereo not drawn)	?	?	?	i	?	-23%	-1%	-15%
O=C1CC(c2noc(-c3ccc(OC(F)(F)F)cc3)n2)CN1c1ccc(F)cc1 (stereo not drawn)	-20%	?	?	i	.	.	.	.
Cc1cccc(CNC(=O)c2csc(N3CCN(c4ccccc4)CC3)n2)c1	13µM*	?	40µM*	i	24µM*	24µM*	-1%	22µM*
COc1ccc(Cl)cc1NC(=O)c1cc(-c2ccc[nH]2)n[nH]1	-8%	?	?	?	.	.	.	.
CC(=O)N1CCN(c2cc(-c3ccc(Cl)cc3)nc3c(C)noc23)CC1	-16%[70.6 µM]	?	?	i	.	.	.	.
CC(C)NC(=O)C1(C)CN(Cc2ccccc2)Cc2ccc(N3CCOCC3)nc21 (stereo not drawn)	-1%[70.6 µM]	?	?	i	.	.	.	.
SMILES	NPR1 antag	3T3 cytotox	HEK293 tox	Luciferase inh	NPR1 antag cnf	NPR2 antag	FLuc inh counter	GloSensor cGMP
COc1ccc2ccc(OCc3nc(C(=O)N4CCNC(=O)C4C)co3)cc2c1 (stereo not drawn)	11µM*	?	?	i	24µM*	22µM*	-5%	22µM*
O=C(N1CC(Oc2ccc(-c3nc(-c4ccccc4)no3)cc2)C1)C1(c2ccccc2)CC1	?	?	22µM*	i	?	22µM*	-12%	22µM*
Cc1ncsc1CN1CCCCC1c1nc(CCOc2ccc(F)cc2)no1 (stereo not drawn)	10µM*	?	16µM*	i	22µM*	19µM*	-1%	19µM*
O=C(NCC1Cn2cccc2C(=O)N1Cc1ccccc1)c1ccsc1 (stereo not drawn)	-18%	-9%	?	i	.	.	.	.
CO[C@@]1(C)C[C@@H](O)C12CCN(C(=O)CCn1c(C)cccc1=O)CC2	-1%	i	i	i	.	.	.	.
COc1cccc(-c2noc(CC3CCN(C(=O)c4cccc(F)c4)CC3)n2)c1	6.3µM*	?	?	i	6.1µM*	6.9µM*	-1%	4.8µM*
CC(C)NC(=O)N1C2CCC1CN(c1ccc(C(F)(F)F)cc1)C2	.	?	?	.	21µM*	19µM*	0%	15µM*
O=C1CCN(C(=O)[C@@H]2CCCN2C(=O)Nc2ccccc2)CCCCCCN1	2%	-11%	i	i	.	.	.	.
COc1ccc(NC(=O)c2ccc3c(c2)NC(C)(COc2ccc4[nH]ccc4c2)CO3)cn1 (stereo not drawn)	-27%	?	?	i	.	.	.	.
O=C(CC(c1ccc(F)cc1)c1cn(Cc2ccccc2)c2ccc([N+](=O)[O-])cc12)N1CCOCC1 (stereo not drawn)	10µM*	?	?	i	24µM*	24µM*	0%	19µM*
O=C(NC1CCCc2ccccc21)C1CN(C2CCCCC2)C(=O)N1 (stereo not drawn)	.	-24%[138 µM]	?	.	.	.	.	.
